From PubChem BioAssay
In the library only some 2.7% were active in any assay of this set; here they are far more common.
Nrf2 inh: inhibitors of Nrf2 signaling; AID 504444; 360,000 tested, 2.1% active; Potency, µM (series often up to 46 µM), actives largely listed as inhibitors; A549 ARE-Fluc reporter, luciferase luminescence, 18-24 h; further: nearly all actives have a fitted effect of over 60% in size
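Nrf2 activity is the BugLite luminescence, read 15 min after reagent at room temperature, following CellTiter-Fluor cytotoxicity readout (30 min, 37C). Compound titrations were applied for 18-24 h to 5000 A549 ARE_Fluc cells/well in 5% FBS OPTI-MEM.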
Nrf2 ARE act: activates Nrf2 signaling. AREc32 ARE-luciferase reporter (MCF7-derived line), luminescence, 24 h. Potency, µM (highest dose often 46.1 µM), usual class: activators. 410,000 tested, 0.31% active. AID 624171; further: nearly all actives have a fitted effect of over 65% in size
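AREc32 cells carrying an ARE-driven firefly luciferase reporter were seeded at 1000 cells/well in OPTI-MEM with 5% FBS, then exposed to compound for 24 hr at 37 deg C. Luminescence was read with Steady-Glo after 30 min at RT.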
12-LOX inh: ALOX12 (human) lipoxygenase inhibition. P18054. purified 12hLO, xylenol orange hydroperoxide absorbance. Potency, µM (titrated, usually from 108 µM), actives largely listed as inhibitors. 580,000 tested, 1.1% active
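Hydroperoxide product was detected by ferrous iron/xylenol orange as the 573 to 405 nm absorbance ratio. Arachidonic acid at 40 uM (final) was turned over for 30 min at room temperature by 150 nM human 12hLO, pH 7.0 Hepes buffer, after 15 min compound preincubation.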
mIDH1 inhibitor: inhibitors of human mutant IDH1 R132H; O75874; IDH1-R132H enzyme, NADPH consumption, diaphorase/resazurin fluorescence; Potency, µM (highest dose often 76.6 µM), actives largely listed as inhibitors; 390,000 tested, 0.093% active; AID 602179; further: nearly all actives have a fitted effect of over 65% in size
Target sequence (O75874 whole entry R132H, stated change not applied): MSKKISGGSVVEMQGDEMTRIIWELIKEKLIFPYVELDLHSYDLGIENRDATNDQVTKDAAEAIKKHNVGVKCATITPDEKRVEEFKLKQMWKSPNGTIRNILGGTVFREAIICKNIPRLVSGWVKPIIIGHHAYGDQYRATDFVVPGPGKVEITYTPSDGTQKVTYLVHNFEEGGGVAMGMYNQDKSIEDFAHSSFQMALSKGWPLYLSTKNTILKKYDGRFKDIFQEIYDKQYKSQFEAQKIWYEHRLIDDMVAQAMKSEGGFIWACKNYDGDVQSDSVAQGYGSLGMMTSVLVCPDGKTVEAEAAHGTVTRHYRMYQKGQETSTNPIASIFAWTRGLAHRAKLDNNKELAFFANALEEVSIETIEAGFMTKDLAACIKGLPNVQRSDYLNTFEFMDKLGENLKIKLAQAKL
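IDH1-R132H (0.5 ug/mL dispensed) in pH 7.5 Tris buffer was preincubated 30 min with compound, then given a substrate mix of 0.016 mM NADPH and 2 mM alpha-KG for 80 min at room temperature; remaining NADPH was read by diaphorase/resazurin fluorescence.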
A549 tox-1: counter-screen for Nrf2 inhibitors: cytotoxicity in A549 cells; Potency, µM (doses to about 46 µM), hits mostly inhibitors; A549 ARE-Fluc cells, CellTiter-Fluor viability, 18-24 h; 390,000 tested, 0.16% active
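Cytotoxicity counterscreen: CellTiter-Fluor fluorescence was measured in A549 ARE_Fluc cells after 18-24 h of compound exposure in a concentration series. The subsequent BugLite luminescent read reports ARE-luciferase activity.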
LDHA block: LDHA (human) enzyme inhibition | P00338 | purified LDHA, NADH/diaphorase-resazurin fluorescence; stronger effect = lower value | activity change, % (values are at about 110 or 230 µM) | 480,000 tested, 0.15% active | AID 1347041; in the data active means activity change below about -30%; inconclusive means mostly about -25% to -30%
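Human LDH5 (2 nM) was incubated with 0.06 mM NADH and 0.2 mM pyruvate for 5 min at room temperature in Tris pH 7.4. Remaining NADH was coupled through diaphorase/resazurin, and resorufin fluorescence was read at 0 and 20 min.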
FLuc counter 3: firefly luciferase inhibition, Nrf2 hit validation | shares compounds with Nrf2 inh | Potency, µM (top dose mostly 57.5 µM), actives largely listed as inhibitors | purified firefly luciferase, luminescence inhibition | 1,400 tested, 4% active; further: nearly all actives have a fitted effect of over 65% in size
A549 tox-2: toxic to A549 ARE-Fluc cells in Nrf2 counterscreen; shares compounds with Nrf2 inh; A549 ARE-Fluc cells, cytotoxicity counterscreen; Potency, µM (highest dose often 46.1 µM), usual class: inhibitors; 1,400 tested, 2% active;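 further: cells exposed to compounds for 18 to 24 hours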
ARE-Fluc inh: reduces Nrf2 ARE reporter signal in A549 cells; AID 720524; 1,400 tested, 74% active; shares compounds with Nrf2 inh; Potency, µM (series often up to 46.1 µM), actives largely listed as inhibitors; A549 ARE-firefly luciferase reporter, luminescence; further: nearly all actives have a fitted effect of over 65% in size
A number is an active result; – = inactive; ? = inconclusive; · = no result given; [ ] = dose if it differs, or a comment. Unless noted, the call rests on the fitted dose curve; in most records, active means well fitted curve in the direction sought with a large enough effect; inconclusive means small, poorly fitted or top-dose-only effect, or another doubt; inactive means no such curve, though single readings can be large; an effect the other way counts as inactive or inconclusive.

SMILES	Nrf2 inh	Nrf2 ARE act	12-LOX inh	mIDH1 inhibitor	A549 tox-1	LDHA block	FLuc counter 3	A549 tox-2	ARE-Fluc inh
Cc1c(C(=O)N2CCN(Cc3ccc4c(c3)OCO4)CC2)sc2ncnc(N3CCN(c4ccccc4)CC3)c12	1.2µM	–	–	–	–	–	–	–	7.3µM
O=C(Nc1ccc2oc(=O)ccc2c1)c1ccc(Cl)c(Cl)c1	·	·	?	·	·	–	·	·	·
CN1CCN(CC(C#N)C(O)c2ccncc2)CC1 (centres undefined)	·	·	–	·	·	–	·	·	·
Fc1ccc(/C=C/c2ccc3ccccc3n2)cc1	·	·	·	·	·	·	–	?	7.3µM
C=CCNC(=S)N/N=C/c1cccnc1	·	·	–	·	·	–	·	·	·
Cc1cccc(OCc2n(CC(=O)OC3CC(C)CCC3C(C)C)c3ccccc3[n+]2C)c1 (centres undefined)	–	–	·	–	–	–	·	·	·
Cc1ccc(NC(=O)COc2ccc(N(C)C(=O)C(C)(C)C)cc2)cc1S(=O)(=O)N1CCCCC1	3.7µM	–	–	–	?	–	–	?	5.2µM
CCOc1ccccc1CN1CCC(Oc2ccc(C(=O)NCc3ccccn3)cc2)CC1	?	–	–	–	–	–	·	·	·
CC1CCC(C(C)C)C(OC(=O)Cn2c(-c3ccccc3)[n+](C)c3ccccc32)C1 (centres undefined)	3.7µM	–	–	–	?	–	–	?	2.1µM
Cc1nn(-c2ccccc2)c(C)c1[C@@H]1C=C[C@@H](NC(=O)c2ccc(N(C)C)cc2)C1	·	·	–	·	·	·	·	·	·
O=C(Nc1cccn(Cc2c(Cl)cccc2Cl)c1=O)c1ccccc1Cl	1.5µM	–	–	–	–	–	–	–	9.2µM
O=C(COc1ccc(S(=O)(=O)NC2CCCCC2)cc1)N1CCN(c2cccc(Cl)c2)CC1	5.8µM	–	–	–	?	–	–	–	9.2µM
O=S(=O)(c1cccs1)N1CCN(c2ccc(O)cc2)CC1	?	–	?	–	–	–	–	?	1.8µM
CCCNc1nc(-c2[nH]c(C)c(C(C)=O)c2C)cs1	·	·	?	·	·	–	·	·	·
CCCN1C(=O)C(NC(C)=O)c2ccccc21 (centres undefined)	–	–	?	–	–	–	·	·	·
O=C1NC(=Nc2ccccc2)S/C1=C\c1ccccc1	?	?	–	–	–	–	·	·	·
CCCCC1=CC2=CC(=O)C(C)(OC(=O)CC)C(=O)C2=CN1CCOC (centres undefined)	–	–	·	–	–	–	·	·	·
Cc1nc2sc(C#N)c(N)c2c(C)c1CC(=O)c1ccccc1	·	·	–	·	·	–	·	·	·
Cc1nc([N+](=O)[O-])c(Br)n1CC(=O)c1ccc(Cl)cc1	·	?	–	–	–	–	·	·	·
Cc1ccc(Sc2c(C)nn(-c3ccccc3)c2OC(=O)CC(C)C)cc1	–[9.27 µM]	–	?	·	–	–	·	·	·
Cc1ccc(S(=O)(=O)N2CCN(CCNC(=O)c3cc(C)cc(C)c3)CC2)cc1	·	·	?	·	·	–	·	·	·
C=CCOc1ccc(/C=C(\C#N)C(=O)NCCN2CCOCC2)cc1	·	·	–	·	·	–	·	·	·
Cc1cc(OCC(=O)Nc2ccncc2)cc(C)c1Br	9.2µM	–	–	–	–	–	–	–	8.2µM
COc1cccc(C2C=C(c3ccccc3)Nc3c(C(=O)Nc4ccccc4)cnn32)c1OC (centres undefined)	2.3µM	–	–	–	–	–	–	–	?
COCCn1c(CN2CCN(c3cccc(Cl)c3)CC2)nc2c1c(=O)n(C)c(=O)n2C	6.5µM	–	–	–	–	–	–	–	·
SMILES	Nrf2 inh	Nrf2 ARE act	12-LOX inh	mIDH1 inhibitor	A549 tox-1	LDHA block	FLuc counter 3	A549 tox-2	ARE-Fluc inh
CC(C)C(C)NC(=O)c1ccc(Cl)cc1 (centres undefined)	·	·	–	·	·	–	·	·	·
CC1CCC(C(C)C)C(OC(=O)Cn2c(-c3ccc(F)cc3)[n+](C)c3ccccc32)C1 (centres undefined)	8.2µM	–	–	–	?	–	–	?	9.2µM
CC(C)Cn1c(N)c(C(=O)COC(=O)/C=C/c2ccccc2)c(=O)n(C)c1=O	6.5µM	–	–	–	?	–	–	–	7.3µM
COc1ccc(S(=O)(=O)c2nnn(-c3ccc(C(C)C)cc3)c2C)cc1	9.2µM	–	–	–	–	–	–	–	5.2µM
CCN(CC)S(=O)(=O)c1ccc2oc(SCC3CN=C(c4ccc(OC)cc4)S3)nc2c1 (centres undefined)	6.5µM	–	–	–	–	–	–	–	?
Nc1ccc(-c2cc3ccccc3c(=O)o2)cc1	?	–	–	–	–	–	1.5µM	–	2.3µM
Cc1c(C(=O)NCc2ccccc2Cl)sc2nc3n(c(=O)c12)CCCCC3	4.6µM	–	–	–	–	–	–	–	–
Cc1ccc2c(c1)c(/C=C/c1cc[n+](C)cc1)c(C)n2C	3.7µM	–	?	–	?	–	–	?	6.5µM
Cc1ccc(S(=O)(=O)N2CCc3ccccc3CC2)cc1	8.2µM	–	–	–	–	–	–	–	4.1µM
CCCCC(=O)NC(=S)Nc1ccc(Cl)c(C(=O)O)c1	–	–	?	–	–	–	·	·	·
Cc1nn(C)c(C)c1CN(C)S(=O)(=O)c1ccc2ccccc2c1	2.5µM	–	–	–	–	–	–	–	1.2µM
Cc1ccc(S(=O)(=O)/C(C#N)=C/c2c(C)[nH]c3ccccc23)cc1	·	·	?	·	·	–	·	·	·
COc1cc2c(cc1OC)CN(C(=O)CN1CCN(S(=O)(=O)c3ccccc3Br)CC1)CC2	1.8µM	–	–	–	–	–	–	–	–
O=C(Cc1ccc(Cl)cc1)Nc1ccncc1	5.8µM	–	–	–	–	–	–	–	–
CN(C)C(=O)CSc1nc(NC2CC2)c2ccccc2n1	·	·	–	·	·	–	·	·	·
C/C(=N/Nc1ccc(S(N)(=O)=O)cc1[N+](=O)[O-])c1ccc(C)o1	·	·	–	·	·	–	·	·	·
CCc1ccc(S(=O)(=O)N(C(=O)c2ccncc2)c2ccc3oc(C)c(C(=O)OC)c3c2)cc1	6.5µM	–	–	–	–	–	–	–	10µM
CC(=O)c1ccc(C)cc1OCc1ccccc1C#N	·	·	–	·	·	–	·	·	·
c1ccc(-c2csc3ncnc(NCC4COc5ccccc5O4)c23)cc1 (centres undefined)	1.6µM	–	–	–	–	–	–	–	1.2µM
